Source: PMC5540273 (PLoS ONE, 2017)

What was measured:
Conditions in all cases: concentration: 1 μM, replicates: in singlicate; n = 1
TSSK3 = test system: TSSK3
TTK = test system: TTK
TXK = test system: TXK
[1] = test system: TYK2(JH1domain-catalytic)
[2] = test system: TYK2(JH2domain-pseudokinase)
TYRO3 = test system: TYRO3
ULK1 = test system: ULK1
ULK2 = test system: ULK2
ULK3 = test system: ULK3
VEGFR2 = test system: T1, VEGFR2
T1 construct: gene KDR

VPS34 = test system: T2, VPS34
T2 construct: gene PIK3C3

VRK2 = test system: VRK2
WEE1 = test system: WEE1
WEE2 = test system: WEE2
WNK1 = test system: WNK1
WNK2 = test system: WNK2
WNK3 = test system: WNK3
WNK4 = test system: WNK4
YANK1 = test system: T3, YANK1
T3 construct: gene STK32A

YANK2 = test system: T4, YANK2
T4 construct: gene STK32B
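Note: KINOMEscan kinase panel screen.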

Structure (SMILES) | %Inh (TSSK3) | %Inh (TTK) | %Inh (TXK) | %Inh [1] | %Inh [2] | %Inh (TYRO3) | %Inh (ULK1) | %Inh (ULK2) | %Inh (ULK3) | %Inh (VEGFR2) | %Inh (VPS34) | %Inh (VRK2) | %Inh (WEE1) | %Inh (WEE2) | %Inh (WNK1) | %Inh (WNK2) | %Inh (WNK3) | %Inh (WNK4) | %Inh (YANK1) | %Inh (YANK2)
Cc1c(Cn2c(C)nn3c(=O)cc(N4CCOC(C)C4)nc23)cccc1C(F)(F)F (stereo not shown) [GSK2344444] | 0% | 6% | 0% | 13% | 0% | 0% | 34% | 0% | 15% | 0% | 48% | 0% | 10% | 0% | 4% | 0% | 2% | 0% | 0% | 0%
CN1c2ccc(CNc3ccc(F)cc3)cc2-c2c(cnn2C)S1(=O)=O | 0% | 0% | 0% | 0% | 0% | 0% | 0% | 0% | 0% | 0% | 0% | 0% | 2% | 0% | 0% | 0% | 1% | 0% | 0% | 0%
COc1ccc(CNC(=O)NC2CCN(c3ccnc(Nc4ccc(OC)cc4)n3)C2)cc1 (stereo not shown) [GSK1379727] | 5% | 18% | 0% | 37% | 46% | 0% | 0% | 0% | 9% | 0% | 0% | 32% | 9% | 7% | 4% | 0% | 44% | 63% | 0% | 0%
Cc1nnc(-c2ccc(C)c(-c3ccc(C(=O)Nc4ccc(NS(C)(=O)=O)cc4)cc3)c2)o1 [GW702865] | 3% | 0% | 0% | 20% | 11% | 0% | 0% | 0% | 0% | 9% | 0% | 0% | 17% | 0% | 0% | 1% | 35% | 26% | 6% | 0%
Cc1cccc(-c2nc(Nc3ccc4ncsc4c3)c3ccccc3n2)n1 [GW867588] | 0% | 55% | 0% | 0% | 55% | 0% | 4% | 0% | 2% | 6% | 0% | 0% | 8% | 6% | 0% | 6% | 31% | 0% | 0% | 0%
